Source: the supplement of paper PMC6555819

What was measured:
Experiment in all cases: PBM binding z-score (relative to random genomic background probes); higher = stronger binding; sequences stand for … in GC…GCGATTGACAGCGTAGAATGAAGG
[1] = test system: FXR:RXRa (NR concentration 270 nM, RXRa partner concentration 90 nM)
Method in brief: (§1)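 Custom Agilent 4×180K protein-binding microarrays carried double-stranded probes, each with a 34-nt variable region. These regions held direct-repeat seeds, single-nucleotide variants, half-site ablations and random human genomic background sequences. Ligand-free nuclear receptor dimers were incubated on the arrays for 1 h, antibodies against each partner (one per run) detected binding, and scanned fluorescence was regression-normalized. Binding z-scores take the random background probes as reference.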

[2] = test system: LXRa:RXRa (NR concentration 270 nM, RXRa partner concentration 90 nM)
Method in brief: as §1

[3] = test system: LXRa homodimer (NR concentration 270 nM)
Method in brief: as §1

[4] = test system: LXRb:RXRa (NR concentration 270 nM, RXRa partner concentration 90 nM)
Method in brief: as §1

[5] = test system: LXRb homodimer (NR concentration 270 nM)
Method in brief: as §1

[6] = test system: PPARa:RXRa (NR concentration 270 nM, RXRa partner concentration 90 nM)
Method in brief: as §1

[7] = test system: PPARg:RXRa (NR concentration 180 nM, RXRa partner concentration 90 nM)
Method in brief: as §1

[8] = test system: PPARg:RXRa 270nM:90nM, anti-RXR (NR concentration 270 nM, RXRa partner concentration 90 nM)
Method in brief: as §1

[9] = test system: PPARg:RXRa 30nM:10nM, anti-RXR (NR concentration 30 nM, RXRa partner concentration 10 nM)
Method in brief: as §1

[10] = test system: PPARg:RXRa 90nM:30nM, anti-RXR (NR concentration 90 nM, RXRa partner concentration 30 nM)
Method in brief: as §1

[11] = test system: PPARg:RXRa DBDmut IVT, anti-RXR (DBD mutation: RXRa K156A/R161A, NR concentration 270 nM, RXRa partner concentration 90 nM)
Method in brief: as §1

[12] = test system: PPARg:RXRa IVT, anti-PPARg (NR concentration 270 nM, RXRa partner concentration 90 nM)
Method in brief: as §1

[13] = test system: PPARg DBDmut:RXRa IVT, anti-PPARg (DBD mutation: PPARg1 K132A/R137A, NR concentration 270 nM, RXRa partner concentration 90 nM)
Method in brief: as §1

[14] = test system: PPARg DBDmut IVT, anti-PPARg (DBD mutation: PPARg1 K132A/R137A, NR concentration 270 nM)
Method in brief: as §1

[15] = test system: PPARg homodimer (NR concentration 180 nM)
Method in brief: as §1

[16] = test system: PXR:RXRa (NR concentration 270 nM, RXRa partner concentration 90 nM)
Method in brief: as §1

[17] = test system: PXR homodimer (NR concentration 270 nM)
Method in brief: as §1

[18] = test system: RARa:RXR (NR concentration 270 nM, RXRa partner concentration 90 nM)
Method in brief: as §1

[19] = test system: RARa homodimer (NR concentration 270 nM)
Method in brief: as §1

[20] = test system: RARb:RXRa (NR concentration 270 nM, RXRa partner concentration 90 nM)
Method in brief: as §1

Sequence	PBM binding z-score [1]	PBM binding z-score [2]	PBM binding z-score [3]	PBM binding z-score [4]	PBM binding z-score [5]	PBM binding z-score [6]	PBM binding z-score [7]	PBM binding z-score [8]	PBM binding z-score [9]	PBM binding z-score [10]	PBM binding z-score [11]	PBM binding z-score [12]	PBM binding z-score [13]	PBM binding z-score [14]	PBM binding z-score [15]	PBM binding z-score [16]	PBM binding z-score [17]	PBM binding z-score [18]	PBM binding z-score [19]	PBM binding z-score [20]
ACAGACAGGTGACGAAGGTAACTCAGGCTATCAT	-0.34	-0.14	-0.233	-0.231	-0.858	0.582	0.955	0.489	-0.242	0.424	0.762	1.19	0.0336	-0.57	-0.168	-0.208	-0.237	0.144	0.0267	0.637
CCTACTGGGCCATAAGGTCATTGATATCAACGTT	3.03	3.09	1.89	3.17	0.0476	4.14	4.49	4.98	3.38	4.64	4.4	5.28	0.506	0.0496	2.03	3.98	1.97	4.25	1.27	3.43
CAAACTAGGTCACAGAGGCCAAAGTCCGTGCGTA	4.93	3.79	1.02	2.66	0.0915	5.36	8.81	7.33	5.35	7.09	8.22	8.69	7.35	2.65	3.4	3.51	2.61	3.27	0.794	4.23
TCTATTAGTTGAACGGCAACCGACGAGTCCGTTT	0.294	0.618	0.311	0.621	0.735	0.859	0.133	1.87	3.63	2.83	2.15	0.0618	0.259	0.73	0.735	0.661	0.768	0.372	0.868	0.424
GATACAGGGTCAGCTAGAGGCCAGAGTGTGGAAA	4.82	3.13	-0.348	2.53	-0.522	4.62	3.38	3.34	0.644	2.07	0.974	2.4	-0.57	-0.662	3.47	3.5	0.00381	4.66	-0.116	4.25
ACTGACAGGTGAGTGAAGGTAACTCAGCTGGACG	0.406	0.0865	-0.418	-0.453	-0.767	0.153	0.398	0.0745	-0.305	-0.0738	0.237	1.07	0.18	-0.257	-0.647	-0.21	-0.633	0.381	-0.0244	0.482
AGAACGAGGGCAGGCTGAGTTGATAGCAGAGTAG	-0.312	-0.562	-0.661	-0.676	-1.05	0.187	0.64	0.432	-0.189	-0.155	2	1.53	0.0574	-0.0164	-0.517	0.169	-0.0945	-0.281	-0.536	1.63
CCTTACCGGTCACTGACAGGTTATAGCATTTGGA	1.09	1.89	1.73	1.31	0.619	1.49	0.664	0.675	0.114	0.418	0.892	1.17	0.534	0.217	2.23	1.01	0.467	1.29	1.61	3.06
GCGACTTGGGCATCAGCAGGTTACCATAACTTAA	-0.439	-0.445	-0.567	-0.214	-0.905	-0.0723	0.0729	-0.529	-0.585	-0.893	-0.319	-0.238	-1.02	-0.802	-0.13	-0.0644	-0.495	0.232	-0.904	0.00104
CAAACTAGGTCTAGGTCAAAGTCGGTTTGTGCCA	1.86	2.04	1.3	1.73	0.0723	3.34	2.95	3.82	1.2	3.03	4.21	4.82	0.191	0.991	1.41	1.7	0.0565	2.06	-0.42	2.67
TTACCAAGGTGAGCTGAGCTCGTTGATCCAACTC	-0.195	-0.544	-0.993	-0.67	-1.3	0.11	-0.393	-0.0625	-0.293	-0.268	0.946	1.2	0.0399	0.147	-0.967	-0.427	-0.854	0.0745	-1.22	0.907
AGAACGAGGGCAATGAGTTGATGGCACGGGTGGC	0.145	0.254	-0.585	-0.493	-0.436	1.25	1.29	0.598	-0.239	0.238	3.36	2.88	1.3	-0.157	-0.0227	1.19	3.75	0.0282	-0.254	1.99
GCTAGTCGGTCAGTAAAAGGTCACACACCGGTCG	4.06	4.97	5.34	4.32	0.747	4.67	3.19	4.83	2.43	4.01	2.63	3.74	0.159	0.0206	4.9	5.25	1.05	6.26	2.14	4.65
TAGCATAGGTCATGGGCCAGTATACCACGCGAAC	6.75	5.37	0.897	4.03	0.148	5.98	5.56	5.31	2.04	4.24	0.625	2.53	0.682	0.0731	2.07	3.23	-0.144	4.27	0.528	4.41
GATACAGGGTCAAAGCCAGAGTACGCGTATTGAT	7.15	4.59	0.214	3.97	0.158	5.59	5.42	5.39	2.26	4.25	2.68	3.63	1.47	0.035	2.25	3.75	0.314	4.76	0.583	4.03
TAGCCTAGGTCATGGGCCAGTATCCCACGCGAAC	4.49	3.17	0.378	2.29	-0.295	4.04	3.88	3.41	0.754	2.6	1.1	3.14	0.396	-0.233	1.33	1.43	-0.353	2.55	-0.117	3.74
TCTTGGAGGACACGAAGGTCAGAGCTTTCCAGAG	1.51	1.47	0.0796	1.27	-0.69	2.1	0.905	2.2	2.51	2.31	2.12	2.46	-0.251	-0.635	0.788	1.93	0.605	1.86	-0.208	3.36
TGAATGAGGTTAAAGATCGGGGAACGTGGCGTCG	2.84	2.61	-0.0577	1.64	0.61	4.29	4.54	5.57	3.66	5.49	2.68	3.12	1.11	-0.0519	0.857	1.55	0.231	2.5	0.262	2.15
CTACCAAGGTGAACAAGGTCTTTGATTACTATTC	0.811	0.534	-0.122	1.18	-0.113	1.71	0.626	0.721	0.0464	0.438	2.51	2.75	0.785	0.293	0.597	0.752	0.0854	0.973	0.482	1.72
